USP2a inh = inhibitors of human ubiquitin-specific protease USP2a | O75604 | USP2 core, Ub-CHOP2 coupled fluorogenic reporter, 485/531 | Potency, µM (titrated, usually from 38.3 µM), without a hit: top-dose activity change, negative = inhibition, actives largely listed as inhibitors | 330,000 compounds, 0.01% hits;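 note: potency is the fitted concentration of half-maximal effect; plate controls were DMSO wells for no effect and full inhibition by NEM control for full effect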
Target sequence (O75604 whole entry, looked up): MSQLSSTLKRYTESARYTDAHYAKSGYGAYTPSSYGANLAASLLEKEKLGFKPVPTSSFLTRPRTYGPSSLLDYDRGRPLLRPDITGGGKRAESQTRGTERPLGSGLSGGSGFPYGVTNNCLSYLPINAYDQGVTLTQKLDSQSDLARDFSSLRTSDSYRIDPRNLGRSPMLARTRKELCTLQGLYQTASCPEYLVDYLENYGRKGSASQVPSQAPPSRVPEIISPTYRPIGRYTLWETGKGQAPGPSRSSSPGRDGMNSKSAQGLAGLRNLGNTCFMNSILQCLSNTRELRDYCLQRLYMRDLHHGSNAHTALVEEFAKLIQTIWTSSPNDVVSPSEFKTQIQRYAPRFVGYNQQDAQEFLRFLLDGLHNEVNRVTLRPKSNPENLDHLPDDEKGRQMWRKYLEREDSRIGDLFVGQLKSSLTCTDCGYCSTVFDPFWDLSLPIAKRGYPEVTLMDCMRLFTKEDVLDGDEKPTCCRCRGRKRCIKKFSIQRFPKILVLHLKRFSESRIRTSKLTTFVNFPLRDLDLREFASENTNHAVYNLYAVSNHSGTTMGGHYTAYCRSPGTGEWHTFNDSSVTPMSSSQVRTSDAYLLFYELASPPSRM
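USP2 core (10nM final) preincubated 30min RT with compound in 20mM Tris-HCl pH 8.0, 2mM CaCl2, 2mM beta-mercaptoethanol, 0.05% CHAPS; 25nM Ub-CHOP2 plus 25nM reporter substrate added, fluorescence (Ex485/Em531) read after 60min.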
Eya2 inh = Eya2 (human) phosphatase inhibition | AID 488837 | O00167 | recombinant Eya2, OMFP fluorescence dephosphorylation (OMFP is methylfluorescein phosphate) | Potency, µM (top dose mostly 76.9 µM), inactives show at the highest dose activity, negative = inhibition, most hits filed as inhibitors | 330,000 compounds, 0.006% hits; note: potency is the fitted concentration of half-maximal effect; % is set by controls: 0 for no effect and ±100 for the full control effect
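Eya2 (0.2 uM) preincubated 10 min at ambient with compound, then OMFP substrate added at 50 uM; 10 min reaction in 50 mM HEPES pH 7.5, 50 mM NaCl, 5 uM MgCl2, 0.05% BSA, 1 mM DTT. Fluorescence read at Ex 485/Em 525 nm.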
GALK inh = galactokinase (human) inhibition. P51570. Purified GALK, Kinase-Glo residual ATP luminescence. Potency, µM (doses to about 57.5 µM), inactives show at the top dose activity change, negative = inhibition, hits mostly inhibitors. 270,000 compounds, 0.007% hits. AID 1868; note: potency is the fitted concentration of half-maximal effect; % is set by controls: 0 for no effect and ±100 for the full control effect
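5 nM enzyme, 35 uM ATP, 100 uM galactose, 20 mM HEPES pH8.0, 5 mM MgCl2; 1 h RT; residual ATP by Kinase-Glo Plus luminescence, qHTS format.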
D1 PAM = potentiators of human D1 dopamine receptor; P21728; HEK293 TREx D1 cells, calcium flux, dopamine EC20 potentiation; potentiation, % at 10 µM; 360,000 compounds, 0.036% hits; in the data active = potentiation above about 30%; note: 0% is about no effect
D1 antag = human D1 dopamine receptor antagonism | P21728 | HEK293 TREx D1 cells, calcium flux, dopamine EC80; active compounds read low | activity change, negative = inhibition, % at 10 µM | 360,000 compounds, 3.2% hits | AID 504652; in the data active = activity change below about -30%; note: % is set by controls: 0 for no effect and ±100 for the full control effect
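HEK293 T-REx cells expressing inducible, force-coupled D1 receptor; no-wash Ca dye, 30–90 min RT. Cmpd → 180 s read at 1 Hz → EC80 DA → 180 s read.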
D1 ag = agonists of human D1 dopamine receptor | 360,000 compounds, 1% hits | activation, % at 2 µM | P21728 | HEK293 T-REx D1 cells, calcium flux, agonist mode; in the data active = activation above about 30%; note: 0% is about no effect
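Inducible HEK293 T-REx D1 cells, force-coupled to calcium signalling, were plated at 4000 cells/well with tetracycline and held overnight at 30 C. After no-wash calcium dye loading, compound-evoked calcium rise over 180 s flagged agonists.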
* marks the source's active call; other numbers are inactive results; u = inconclusive; x = no result given. Hits are enriched below; roughly 3.9% of the tested compounds scored in any of these assays. Unless noted, calls come from the whole dose curve; as a rule, active = well fitted inhibition curve with a large enough effect; inconclusive = small, poorly fitted or top-dose-only effect, or effect the other way; inactive = flat fitted curve, though single readings scatter.

SMILES	USP2a inh	Eya2 inh	GALK inh	D1 PAM	D1 antag	D1 ag
COc1cc(C(CC(=O)N2CCN(c3ccccc3)CC2)c2c(OC)cc(OC)c3ccc(=O)oc23)cc(OC)c1OC (stereo not drawn)	0.0%	-0.6%	5.3%	-7.8	-42.4*	1.3
Cc1ccccc1-c1noc(-c2ccc(O)cc2)n1	-8.4%	-5.6%	8.3%	3.9	-41.5*	67.8*
COc1ccc(-c2cccc(NS(=O)(=O)c3cc(C)ccc3OC)c2)nn1	x	x	x	-2.1	-7.6	4.5
CSCCCNC(=S)N1CCN(c2ccc(C(C)=O)cc2)CC1	2.4%	-22.4%	0.3%	-5.5	-32.6*	2.8
C=CCNC(=S)NNC(=O)CC12CC3CC(CC(C3)C1)C2	-0.5%	8.1%	-1.5%	-15.4	-42.2*	0.6
CC(C)NS(=O)(=O)c1ccc(OCC(=O)N2CCN(c3ccccc3F)CC2)cc1	x	x	x	-7.2	-3.9	0.1
Cc1ccc(NC(=O)CN(C)C(=O)c2cccc(-n3cccc3)c2)cc1	0.6%	32.2%	x	-7.7	-39.5*	-0.4
O=C(CCC(=O)OCc1ccc(C(=O)Oc2ccc(Cl)cc2)cc1)Nc1ccccc1	4.9%	-3.2%	-1.4%	-4.3	-12.4	3.1
CN(C)c1nc(SCC#N)nc(N(C)C)n1	-0.8%	-1.6%	-2.7%	-7.7	-74.3*	-0.3
CNS(=O)(=O)c1cn(CC(=O)N2CCN(c3ccc(C(C)=O)cc3)CC2)cc1S(=O)(=O)NC	x	x	x	-0.8	2.0	0.8
O=C(Nc1ccc(-c2nc3ccccc3s2)c(O)c1)c1ccc(Br)cc1	x	x	x	2.4	-33.3*	-0.4
CCOC(=O)c1ccc(NS(=O)(=O)c2ccc3c(c2)OCCO3)cc1	x	x	x	-6.5	-36.2*	24.6
O=C1CCCCC1C(O)c1ccc(Cl)cc1 (stereo not drawn)	-2.0%	3.6%	0.9%	-12.1	-73.8*	0.9
Cc1ccc(C)c(N2CCN(CCCNC(=O)c3nnc(Cc4ccc(F)cc4Cl)o3)CC2)c1	x	x	x	-4.1	-22.8	17.3
O=C(COCc1cc(-c2ccc(F)cc2)on1)Nc1cccc(Cl)c1Cl	x	x	x	-0.1	3.7	11.4
CCOC(=O)c1sc(NC(=O)Nc2cccc(Cl)c2)cc1C	2.8%	-3.6%	-3.8%	-14.6	-45.6*	9.2
Cc1ccc(-c2cc(C(=O)NCc3ccccc3)c3c(-c4ccc(C)cc4)[nH]nc3n2)cc1	x	x	x	-1.8	13.6	9.4
COc1ccc(NC(=O)Cn2nc(C)c3c(C)n(-c4ccccc4)nc3c2=O)cc1OC	x	x	x	-2.8	-19.5	0.6
COc1ccc(C(=O)Nc2cccc(/C(C)=N/NC(=O)c3ccc([N+](=O)[O-])cc3)c2)cc1OC	1.5%	-9.6%	x	-10.2	-33.5*	-0.4
COC(=O)c1scc(C)c1NC(=O)c1ccccc1F	0.0%	7.6%	1.9%	-3.5	-37.1*	0.7
CCN(CC)S(=O)(=O)c1nnc(NC(=O)c2ccccc2Cl)s1	x	x	x	-0.6	-5.8	0.9
CCOc1ccccc1NC(=O)C(NS(=O)(=O)c1ccc2c(c1)CCC(=O)N2)c1ccccc1 (stereo not drawn)	x	x	x	7.4	8.5	1.3
CC(=O)Nc1ccc(Nc2nc(C)c([N+](=O)[O-])c(Nc3ccccc3)n2)cc1	2.7%	2.9%	-3.5%	0.7	49.0	2.2
Cc1ccc(C)c(N2CCN(c3nc4ccccc4c(=O)n3-c3ccc(Cl)cc3)CC2)c1	x	x	x	1.8	-56.2*	0.6
Cc1ccc(-n2c(=O)c3c4c(sc3n(Cc3cc(=O)n5cc(Cl)ccc5n3)c2=O)CCC4)cc1C	x	x	x	1.3	-23.7	-1.2
SMILES	USP2a inh	Eya2 inh	GALK inh	D1 PAM	D1 antag	D1 ag
CC(C)(C)NC(=O)c1cnn(-c2ccccc2)c1C1CCN(C(=O)OC(C)(C)C)CC1	x	x	x	3.3	25.7	0.4
O=C(NCc1nnc(-c2cc3ccccc3[nH]2)o1)c1ccccc1	x	x	x	-4.0	-10.7	2.8
CCn1cc(CN2CCC(C(=O)Nc3cccc(-c4cccc(F)c4)c3)CC2)cn1	-0.3%	-13.2%	6.8%	-10.4	-38.2*	17.7
CCCn1nc(C(=O)NC2CCCC2)c2ccccc2c1=O	2.0%	-17.2%	x	x	x	x
Cc1cc(NC2CCCCC2)nc2ccccc12	8.1%	-4.5%	-1.9%	-6.0	-33.1*	22.7
Cc1cc([N+](=O)[O-])cc(C)c1OCC(=O)N/N=C/c1ccc(OC(=O)c2ccccc2Br)cc1	-2.7%	3.5%	0.0%	-3.8	-32.9*	4.1
O=C(Nc1ccccc1N1CCCC1)c1ccccc1Cl	-4.0%	-0.6%	4.9%	-6.2	-8.1	0.3
CCCOc1ccc(CN(C(=O)Cc2coc3ccc(CC)cc23)C2CCS(=O)(=O)C2)cc1 (stereo not drawn)	x	x	x	1.6	7.6	11.3
Cc1cc(C)cc(NC(=O)OCCN2CCN(Cc3ccccc3)CCC2=O)c1	6.5%	1.1%	x	-6.5	-32.3*	-3.7
CCOc1ccccc1CNC(=O)CCCN1C(=O)COc2ccc(C)cc21	x	x	x	-3.4	4.4	29.4
CN(C)CCCn1c(=O)n(CCc2ccccc2)c(=O)c2c3c(sc21)CCCCC3	0.9%	-0.2%	0.4%	-4.3	2.1	2.0
CC(C)(C)C(=O)/C=c1\s/c(=C\c2ccc(-c3ccc([N+](=O)[O-])cc3)o2)c(=O)n1CC(=O)NC(N)=O	u	8.0%	-0.6%	-10.7	7.9	893.9*
NC(=O)CCC(NC(=O)c1ccc(Cl)cc1)C(=O)O (stereo not drawn)	2.0%	-22.8%	-0.9%	-2.5	-7.7	1.9
COc1ccc(CNC(=O)c2cc(C)nc3ccccc23)cc1OC	-6.7%	-9.7%	0.3%	-6.5	-12.9	1.9
CCN(CC)S(=O)(=O)c1ccc2c(c1)N(CC(=O)Nc1ccc(F)cc1F)C(=O)C1CCCN21 (stereo not drawn)	x	x	x	1.1	-32.1*	2.9
C/C(=N/NC(=O)c1ccccc1)C(=O)O	0.0%	-6.4%	0.1%	-1.1	-31.1*	0.1
CC(c1ccccc1)N1CCC(CNC(=S)Nc2cccc(Cl)c2)C1 (stereo not drawn)	1.9%	-19.7%	-0.1%	-3.5	-53.6*	45.1*
CC(=O)c1ccc(NC(=O)CN(C)S(=O)(=O)c2cc3c(cc2Cl)NC(=O)CO3)cc1	x	x	x	-4.3	-21.0	2.6
CS(=O)(=O)Nc1ccc(C2=NN(C(=O)c3cccc(F)c3)C(c3cccs3)C2)cc1 (stereo not drawn)	3.8%	-5.9%	-2.8%	-7.5	-2.5	0.9

Assay outcomes from PubChem.
